# Only some compounds are listed: those with a hit (about 7.3% of all), similar ones and a draw of the others.
# FMDV inh: blocks foot and mouth disease virus. FMDV antiviral cell-based qHTS. Potency, µM (titrated, usually from 57.9 µM), without a hit: at the top dose activity change, negative = inhibition, hits mostly inhibitors. 410,000 tested, 1.2% active. AID 1159524; calls by dose curve; tested in HEK293T cells; further: read-out not given here; potency means the concentration at half of the fitted maximal effect; nearly all actives have a fitted effect of over 45% in size
# HCV inhibitor: HCV inhibition | Huh7.5.1 HCVcc-Cre infection, luciferase reporter, 44 h | Potency, µM (series often up to 41.8 µM), for inactives: at the top dose activity change, negative = inhibition, most hits filed as inhibitors | 340,000 tested, 3.4% active; active means well fitted inhibition curve with a large enough effect; inconclusive means small, poorly fitted or top-dose-only effect, or another doubt; inactive means no such curve, though single readings can be large or run the other way; further: potency means the concentration at half of the fitted maximal effect
#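 Luciferase read-out (15 sec integration) after a 15 min room-temperature substrate step quantifies HCVcc-Cre infection. Cells, 1,000 per well, had compound added 4 h post-plating, then virus at ~0.5 moi, and were cultured 44 h.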
# HCMV antiviral: inhibitors of human cytomegalovirus; HFF cells, HCMV-luciferase reporter, 72 h; stronger effect = lower value; activity change, negative = inhibition, % at 57.5 µM; 410,000 tested, 4.5% active; in the data active means activity change below about -60%; inconclusive means no clear call, values can overlap the other calls; inactive means above about -39%
#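 Steps: HFFs plated, 16 h 37C; compounds added; HCMV-luciferase added to MOI 1 PFU/cell; 72 h 37C; OneGlo reagent, 5 min room temperature; luminescence read, normalized to controls.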
# Vaccinia Venus: inhibitors of vaccinia virus (Venus reporter). Vaccinia virus Venus reporter expression, fluorescence. Potency, µM (titrated, usually from 36.5 µM), inactives show at the top dose activity change, negative = inhibition, actives largely listed as inhibitors. 330,000 tested, 0.46% active. AID 720580; calls by dose curve; tested in A549 cells; further: potency means the concentration at half of the fitted maximal effect; nearly all actives have a fitted effect of over 30% in size
# VACV mCherry inh: vaccinia inhibition (mCherry reporter). Potency, µM (highest dose often 36.5 µM), for the others: top-dose activity change, negative = inhibition, actives largely listed as inhibitors. Vaccinia virus mCherry reporter infection, fluorescence. 310,000 tested, 0.63% active; calls by dose curve; tested in A549 cells; further: potency means the concentration at half of the fitted maximal effect; nearly all actives have a fitted effect of over 35% in size
# Active calls of the source: *; i = inactive; ? = inconclusive; / = no result shown; [ ] = another dose, or the depositor's remark. On the % scale 0 is the no-effect control and ±100 the full control effect.
SMILES,FMDV inh,HCV inhibitor,HCMV antiviral,Vaccinia Venus,VACV mCherry inh
CCOc1ccc(C2CC(=O)c3c([nH]c(C(=O)OC4CCC(C)CC4)c3C)C2)cc1 (configuration not stated),-18.2%,/,0.6,-6.1%,-5.2%
COC(=O)C[C@H]1c2cc(C(F)(F)F)ccc2S(=O)(=O)N1C(C)C,/,/,/,-4.9%,i
COc1ccc(C(=O)/C=C/c2ccc(N(C)C)cc2)c(OC)c1,43.1%,?,-5.8,7.2%,?
COCCNC(=O)Cn1cc(S(=O)(=O)N2CCN(c3ccccc3F)CC2)c2ccccc2c1=O,-11.3%,0.3%,-24.5,-6.3%,-16.0%
Cc1ccc(NS(=O)(=O)c2ccc(NC(=O)c3ccc(Br)o3)cc2)c(C)c1,?,12.6µM*,-30.9,-20.1%,?
O=C(NCCSc1ccccc1)c1ccc(Br)cc1,-10.8%,-13.2%,5.2,-13.5%,-13.3%
CCOCc1cc(CN2CCN(c3cccc(C(F)(F)F)c3)CC2)c(O)c2ncccc12,?,/,-99.6*,-18.6%[7.34 µM],?
Cc1cc(/C=C2\SC(=S)N(C)C2=O)c(C)n1-c1ccc(O)cc1,0.891µM*,11.2µM*,-96.9*,-17.8%,?
Cc1nnc(SCC(=O)N2CC(=O)Nc3ccccc32)s1,2.7%,-0.5%,1.9,-11.0%,-14.8%
CCCC1=Nc2cc(C(=O)NC3CCCC3)ccc2Sc2ccc(C)cc21,-14.7%,/,-78.7*,-22.0%[7.34 µM],-26.6%[7.34 µM]
Cc1cccc(CC(=O)NCCc2sc3nc(-c4ccc(F)cc4)nn3c2C)c1,23.7%,/,-0.9,-23.7%,-23.7%
COc1ccc(-c2ccc(-c3noc(C(C)C)n3)c(OC)n2)cc1,1.1%,1.58µM*,76.1,-14.4%,/
N#Cc1ccc(C(=O)Nc2ccc(Cl)c(-c3nc4cc(Cl)ccc4o3)c2)c(F)c1,-10.0%,/,-11.8,0.6%,-11.6%
C=C(C)Cn1c(N2CCN(c3ccc(OC)cc3)CC2)nc2c1c(=O)n(C)c(=O)n2C,28.2µM*,?,?,-22.1%,-14.3%
Cc1cc(N2CCN(S(=O)(=O)c3ccc(Cl)c(Cl)c3)CC2)c2ccccc2n1,?,11.2µM*,?,/,/
CCOc1ccc(N(CC(=O)Nc2ccccc2CC)S(=O)(=O)c2c(C)noc2C)cc1,-7.4%,/,-90.7*,?,-28.4%
Cc1nc(NCCCn2ccnc2)c2ccccc2n1,-8.0%,-9.0%,-7.6,-9.8%,-14.0%
Cc1ccc(NC(=O)CCCSc2ccccc2)cc1S(=O)(=O)N1CCOCC1,28.2µM*,?,-6.1,-19.5%,?
O=C(Nc1ccc2c(c1)CCCN2C(=O)c1cccs1)c1cccc(C(F)(F)F)c1,?,/,-70.3*,-16.7%,-1.5%
CCC(=O)N1c2ccc(S(=O)(=O)NCc3ccc(F)cc3)cc2CC1C (configuration not stated),20.1%,/,-19.0,-11.5%,-16.5%
CCOC(=O)c1cnc2ccc(C)cc2c1NCCc1ccc(OC)c(OC)c1,-33.2%,/,20.9,-17.8%,-25.5%
COc1cccc(/C=C/C(=O)OCC(=O)c2ccc(S(=O)(=O)N3CCCCC3)cc2)c1OC,-18.7%,-11.7%,-23.6,/,/
S=c1[nH]cnc2scc(-c3ccc(Br)cc3)c12,-20.5%,?,-86.8*,-25.3%,-7.7%
CCC1=Nc2cc(C(=O)NC3CCCC3)ccc2Sc2ccc(Br)cc21,-10.0%,/,?,-21.1%[7.34 µM],-26.3%[7.34 µM]
CCOC(=O)c1ccc(N2C(=O)c3n[nH]c(-c4cccs4)c3C2c2ccc(CC)cc2)cc1 (configuration not stated),?,/,-98.9*,?,?
SMILES,FMDV inh,HCV inhibitor,HCMV antiviral,Vaccinia Venus,VACV mCherry inh
CCOc1ccc(C2CC(=O)c3c([nH]c(C(=O)OCCOc4ccccc4)c3C)C2)cc1 (configuration not stated),-23.2%,/,-106.0*,?,-17.4%
CCOc1ccccc1-n1c(N)c(C(N)=O)sc1=S,2.2%,2.9%,-62.8*,/,/
O=C(NN1C(=O)NC2(CCCCC2)C1=O)c1ccc(-c2ccc(Cl)cc2)o1,?,11.2µM*,-10.1,?,-22.4%
Nc1c(C(=O)NCCN2CCOCC2)c2nc3ccccc3nc2n1-c1ccccc1,-23.5%,?,-68.5*,0.1%,-13.1%
Nc1nc(-c2ccc3c(c2)NC(=O)CO3)cs1,10.0%,?,1.0,-12.9%,-21.2%
COc1ccc(C2NC(C(=O)O)Cc3c2[nH]c2ccccc32)cc1CN1CCN(c2ccc(F)cc2)CC1 (configuration not stated),-21.9%,-17.0%,-31.7,/,/
O=c1c2ccccc2oc2cc(C#Cc3ccccn3)ccc12,-15.3%,20.9%,-27.8,-7.6%,4.8%
CCN1C(=O)S/C(=C/c2ccsc2)C1=O,12.3%,1.7%,-31.2,-5.2%,-13.1%
O=C(Nc1ccc([N+](=O)[O-])cc1)Nc1cnccn1,-5.7%,-20.9%,-81.2*,/,/
COc1cccc(-c2cccc3c4c([nH]c23)[C@@H]2C[C@H]3[C@@H](C(=O)N2CC4)[C@H](C)ON3C)c1,/,/,-27.9,/,/
O=C(CSCC(=O)N1CCOCC1)Nc1nc(-c2ccccc2)cs1,16.3%,0.2%,-4.1,-7.9%,-7.5%
CN(C)c1ccc(/C=C/c2ccnc3cc(Cl)ccc23)cc1,/,/,/,46.5%,-15.5%
CCc1cccc2c(C(=O)CN3C(=O)NC4(CCc5ccccc54)C3=O)c[nH]c12 (configuration not stated),-27.1%,?,-69.4*,?,?
CCCCCCC[C@@H](C/C=C/CCC(=O)N(C)C/C(=C/Cl)C/C(=C\C(=O)N1C[C@H](O)CC1=O)OC)OC,31.6µM*,?,-15.1,?,-14.8%
Cc1nc2ccc(NC(=O)c3cc(S(=O)(=O)N4CCOCC4)ccc3C)cc2s1,?,?,-10.4,?,/
COC(=O)c1ccc(-n2nnc(-c3nc(-c4ccc5c(c4)OCO5)no3)c2C)cc1,-2.4%,/,5.0,-5.1%[7.34 µM],-8.9%[7.34 µM]
O=C(NCCc1csc(-c2ccc(C(F)(F)F)cc2)n1)c1ccc(F)c(F)c1,20µM*,/,-63.4*,-11.6%,-16.2%
CC1(C)Cc2c(c(N3CCCC3)nc3sc4c(N5CCN(CCO)CC5)ncnc4c23)CO1,/,2.24µM*,42.0,?,-19.1%
CN1CCN(CCCNC(=O)Cn2c(-c3cccs3)cc3cc(Cl)ccc32)CC1,-12.9%,/,-69.1*,-12.6%,-9.0%
COc1ccc(C(=O)N(Cc2ccco2)Cc2cc3cc(C)ccc3[nH]c2=O)cc1OC,-29.8%,?,29.8,-16.1%,/
CC(=O)c1c(C)[nH]c(C(=O)Nc2nc(-c3ccc(-c4ccccc4)cc3)cs2)c1C,11.2µM*,?,-39.0,-18.2%,i
CCOc1ccc(/C=C/c2nc(C#N)c(Nc3ccc(OCC)cc3)o2)cc1,-4.6%,/,1.4,-11.3%,-13.1%
CC(C)Cn1c(CN2CCN(c3cccc(Cl)c3)CC2)nc2c1c(=O)[nH]c(=O)n2C,0.0%,/,?,-26.4%,?
COc1ccccc1CNc1nc(NCCOc2ccccc2Cl)c2sccc2n1,22.4µM*,/,-61.3*,?,?

# Screens deposited in PubChem BioAssay by National Center for Advancing Translational Sciences (NCATS).
